Reference: PubChem BioAssay (Tox21)
Inconclusive results are not listed. Activity calls are given as the source filed them. Unless noted, calls follow the shape of the dose curve; as a rule, active = well fitted curve in the direction sought with a large enough effect in the repeat runs; inconclusive = weak or mixed curves; inactive = no such curve, though single readings can be large; an effect the other way counts as inactive or inconclusive.

How the values were obtained:
[1] = qHTS assay to identify small molecule antagonists of the thyroid receptor (TR) signaling pathway (AID 743065); also: series mostly up to about 70 µM; nearly all actives have a fitted effect of over 55% in size
Method in brief: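 GH3.TRE-Luc rat pituitary cells carrying two TR response elements driving luciferase were plated for 4 h, given compound plus 1 nM T3 (final), and incubated 23.5 h at 37 C. ONE-Glo luminescence measured reporter inhibition; CellTiter-Fluor fluorescence tracked cytotoxicity.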

[2] = test system: thyroid hormone receptor (rat, GH3 cells); experiment: qHTS assay to identify small molecule agonists of the thyroid receptor (TR) signaling pathway (AID 743066; calls by dose curve)
[3] = target: Estrogen receptor (Homo sapiens) (UniProt P03372); experiment: qHTS assay to identify small molecule antagonists of the estrogen receptor alpha (ER-alpha) signaling pathway (AID 743069; active = well fitted curve in the direction sought with a large enough effect in the signal ratio in the repeat runs, not every such curve was filed as active; the % refers to the signal ratio)
Method in brief: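 HEK293 cells stably carrying an ER-alpha-UAS-bla beta-lactamase reporter were pre-cultured overnight in 2% charcoal-stripped FBS medium. Test compounds in DMSO were added together with 17beta-estradiol for 18 hr at 37C. Read-out was fluorescence after 2 hr with LiveBLAzer B/G FRET substrate at room temperature.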

[4] = qHTS assay to identify small molecule antagonists of the estrogen receptor alpha (ER-alpha) signaling pathway - cell viability counter screen (AID 743074; calls by dose curve; also: nearly all actives have a fitted effect of over 45% in size)
[5] = target: Estrogen receptor (Homo sapiens) (UniProt P03372); experiment: qHTS assay to identify small molecule agonists of the estrogen receptor alpha (ER-alpha) signaling pathway (AID 743075; calls by dose curve)
[6] = target: Estrogen receptor (Homo sapiens) (UniProt P03372); experiment: qHTS assay to identify small molecule agonists of the estrogen receptor alpha (ER-alpha) signaling pathway using the BG1 cell line (AID 743079); also: nearly all actives have a fitted effect of over 20% in size
[7] = qHTS assay to identify small molecule antagonists of the estrogen receptor alpha (ER-alpha) signaling pathway using the BG1 cell line (AID 743080; calls by dose curve;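 also: BG1 cells stimulated with 17beta-estradiol alongside compound; series mostly up to about 70 µM; nearly all actives have a fitted effect of over 25% in size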)
Method in brief: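 BG1Luc4E2, endogenous ER-alpha, 4xERE-luc; 5 d charcoal-stripped FBS, phenol red free; 24 h plating; cpd + 17beta-estradiol 21.5 h, 37 C/5% CO2; CellTiter-Fluor viability 30 min, then ONE-Glo luciferase 30 min RT.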

[8] = qHTS assay to identify small molecule antagonists of the estrogen receptor alpha (ER-alpha) signaling pathway using the BG1 cell line - cell viability counter screen (AID 743081);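 also: compound given together with 17beta-estradiol as the ER stimulus; series mostly up to about 70 µM; nearly all actives have a fitted effect of over 45% in size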
[9] = target: Aromatase (Homo sapiens) (UniProt P11511); experiment: qHTS assay to identify aromatase inhibitors (AID 743083); also: series mostly up to about 70 µM; nearly all actives have a fitted effect of over 55% in size
[10] = qHTS assay to identify aromatase inhibitors - cell viability counter screen (AID 743084);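 also: cells stimulated with testosterone during compound exposure; nearly all actives have a fitted effect of over 55% in size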
% is scaled to controls: 0 for no effect and ±100 for the full control effect.

Sequence of Aromatase (Homo sapiens) (P11511 whole entry, looked up): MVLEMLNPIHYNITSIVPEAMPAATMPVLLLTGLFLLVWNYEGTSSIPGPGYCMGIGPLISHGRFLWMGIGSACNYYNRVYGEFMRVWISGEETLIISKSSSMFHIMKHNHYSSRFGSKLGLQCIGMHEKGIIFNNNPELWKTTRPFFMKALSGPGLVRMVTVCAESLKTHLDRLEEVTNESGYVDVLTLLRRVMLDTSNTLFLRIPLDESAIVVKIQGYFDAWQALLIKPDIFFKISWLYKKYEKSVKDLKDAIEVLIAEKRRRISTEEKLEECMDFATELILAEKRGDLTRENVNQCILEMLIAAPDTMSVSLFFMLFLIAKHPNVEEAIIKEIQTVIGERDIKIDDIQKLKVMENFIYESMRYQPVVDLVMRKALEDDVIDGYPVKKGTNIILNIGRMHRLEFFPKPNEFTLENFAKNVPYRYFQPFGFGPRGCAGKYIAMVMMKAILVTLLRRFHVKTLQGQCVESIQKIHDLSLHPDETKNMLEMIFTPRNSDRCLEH
Sequence of Estrogen receptor (Homo sapiens) (P03372 whole entry, looked up): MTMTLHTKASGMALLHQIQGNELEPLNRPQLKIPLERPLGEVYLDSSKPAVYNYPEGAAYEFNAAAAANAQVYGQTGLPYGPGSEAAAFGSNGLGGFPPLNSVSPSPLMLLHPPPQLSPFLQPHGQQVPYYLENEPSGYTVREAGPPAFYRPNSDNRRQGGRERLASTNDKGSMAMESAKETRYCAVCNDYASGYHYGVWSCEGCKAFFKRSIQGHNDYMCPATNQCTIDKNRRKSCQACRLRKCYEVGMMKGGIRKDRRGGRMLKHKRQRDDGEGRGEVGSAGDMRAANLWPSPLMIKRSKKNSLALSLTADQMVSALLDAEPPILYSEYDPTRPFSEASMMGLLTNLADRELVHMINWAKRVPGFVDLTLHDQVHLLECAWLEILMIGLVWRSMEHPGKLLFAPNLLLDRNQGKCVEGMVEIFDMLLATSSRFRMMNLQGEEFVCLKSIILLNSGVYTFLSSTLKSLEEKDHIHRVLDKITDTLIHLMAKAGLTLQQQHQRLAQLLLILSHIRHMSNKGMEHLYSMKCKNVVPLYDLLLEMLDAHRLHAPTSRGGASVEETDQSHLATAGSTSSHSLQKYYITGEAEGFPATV

CCO[Si](CC(C)C)(OCC)OCC
inactive: Potency [1] | Potency [2] | outcome [3] | Potency [4] | Potency [5] | Potency [6] | Potency [7] | outcome [8] | Potency [9]

Cc1cc(C)c(C)c(C)c1
inactive: Potency [1] | Potency [2] | outcome [3] | Potency [4] | Potency [5] | Potency [6] | Potency [7] | outcome [8] | Potency [9] | outcome [10]

CNC(C)=O
inactive: Potency [1] | Potency [2] | outcome [3] | Potency [4] | Potency [5] | Potency [6] | Potency [7] | outcome [8] | Potency [9] | outcome [10]

CN1CCN(C(=O)C2CCCCC2)CC1
inactive: Potency [1] | Potency [2] | outcome [3] | Potency [4] | Potency [5] | Potency [6] | Potency [7] | outcome [8] | Potency [9] | outcome [10]

NNC(=O)OCc1ccccc1
inactive: Potency [1] | Potency [2] | outcome [3] | Potency [4] | Potency [5] | Potency [6] | Potency [7] | outcome [8] | Potency [9] | outcome [10]

COC(=O)c1ccc(C(=O)O)cc1
inactive: Potency [1] | Potency [2] | outcome [3] | Potency [4] | Potency [5] | Potency [6] | Potency [7] | outcome [8] | Potency [9] | outcome [10]

CC(C)C[P+](C)(CC(C)C)CC(C)C
inactive: Potency [1] | Potency [2] | outcome [3] | Potency [4] | Potency [5] | Potency [6] | Potency [7] | outcome [8] | Potency [9] | outcome [10]

CCCC(=O)C(CC)Sc1ccoc1C (centres undefined)
inactive: Potency [1] | Potency [2] | outcome [3] | Potency [4] | Potency [5] | Potency [6] | Potency [7] | outcome [8] | Potency [9] | outcome [10]

COC(=O)N/N=C/c1c[n+]([O-])c2ccccc2[n+]1[O-]
inactive: Potency [1] | Potency [2] | outcome [3] | Potency [4] | Potency [5] | Potency [6] | Potency [7] | outcome [8] | Potency [9] | outcome [10]

O=Cc1ccc(C(=O)O)cc1
inactive: Potency [1] | Potency [2] | outcome [3] | Potency [4] | Potency [5] | Potency [6] | Potency [7] | outcome [8] | Potency [9] | outcome [10]

O=S(=O)(O)c1ccc(Cl)cc1
inactive: Potency [1] | Potency [2] | outcome [3] | Potency [4] | Potency [5] | Potency [6] | Potency [7] | outcome [8] | Potency [9] | outcome [10]

Cc1ccc(Br)cc1
inactive: Potency [1] | Potency [2] | outcome [3] | Potency [4] | Potency [5] | Potency [6] | Potency [7] | outcome [8] | Potency [9] | outcome [10]

CCC(C)c1nccnc1OC (centres undefined)
inactive: Potency [1] | Potency [2] | outcome [3] | Potency [4] | Potency [5] | Potency [6] | Potency [7] | outcome [8] | Potency [9] | outcome [10]

C[n+]1ccccc1/C=N/O
inactive: Potency [1] | Potency [2] | outcome [3] | Potency [4] | Potency [5] | Potency [6] | Potency [7] | outcome [8] | Potency [9] | outcome [10]

CCOC(=O)CC(C(C)=O)C(C)=O
inactive: Potency [1] | Potency [2] | outcome [3] | Potency [4] | Potency [5] | Potency [6] | Potency [7] | outcome [8] | Potency [9] | outcome [10]

CC/C=C\CCCCCCCCCCOC(C)=O
inactive: Potency [1] | Potency [2] | outcome [3] | Potency [4] | Potency [5] | Potency [6] | Potency [7] | outcome [8] | Potency [9] | outcome [10]

CC(O)C(CO)C(C)O (centres undefined)
inactive: Potency [1] | Potency [2] | outcome [3] | Potency [4] | Potency [5] | Potency [6] | Potency [7] | outcome [8] | Potency [9] | outcome [10]

CN(C)CCCN(C)C
inactive: activity, negative = inhibition [1] 0.44% [at 8.44 µM] | activation [2] -3.73% [at 8.08 µM] | activity, negative = inhibition [3] 3.46% [at 6.71 µM] | activity, negative = cytotoxicity [4] 12.6% [at 6.72 µM] | activation [5] -1.03% [at 6.71 µM] | activation [6] -6.84% [at 8.47 µM] | activity change, negative = inhibition [7] 2.33% [at 8.47 µM] | activity change, negative = cytotoxicity [8] 12.4% [at 8.47 µM] | activity, negative = inhibition [9] 7.56% [at 8.47 µM] | activity change, negative = cytotoxicity [10] 2.06% [at 8.47 µM]

C=CCCCCCCCCCCCCCC
inactive: Potency [1] | Potency [2] | outcome [3] | Potency [4] | Potency [5] | Potency [6] | Potency [7] | outcome [8] | Potency [9] | outcome [10]

Nc1ccc(C(=O)NCC(=O)O)cc1
inactive: Potency [1] | Potency [2] | outcome [3] | Potency [4] | Potency [5] | Potency [6] | Potency [7] | outcome [8] | Potency [9] | outcome [10]

CC/C=C/CCCCCCCCCCOC(C)=O
inactive: Potency [1] | Potency [2] | outcome [3] | Potency [4] | Potency [5] | Potency [6] | Potency [7] | outcome [8] | Potency [9] | outcome [10]

CCCCCCCCCCCCCC(=O)OCC
inactive: Potency [1] | Potency [2] | outcome [3] | Potency [4] | Potency [5] | Potency [6] | Potency [7] | outcome [8] | Potency [9] | outcome [10]

CCCCCCCCCCCCCCCC(=O)OC
inactive: Potency [1] | Potency [2] | outcome [3] | Potency [4] | Potency [5] | Potency [6] | Potency [7] | outcome [8] | Potency [9] | outcome [10]

Nc1cc(S(=O)(=O)O)ccc1O
inactive: Potency [1] | Potency [2] | outcome [3] | Potency [4] | Potency [5] | Potency [6] | Potency [7] | outcome [8] | Potency [9] | outcome [10]

O=C(O)Cc1c(Cl)ccc(Cl)c1Cl
inactive: Potency [1] | Potency [2] | outcome [3] | Potency [4] | Potency [5] | Potency [6] | Potency [7] | outcome [8] | Potency [9] | outcome [10]
